Broadly, the % Inhibition is the change of the read-out against control, counted positive when it falls.

Out of some 4,800 compounds screened, about 410 (8.5%) showed an effect of 50% or more. Many of the other results were omitted from the sample, so strong results are more common in it than they were.

In this experiment the test system is Plasmodium falciparum. Kind of experiment: Confirmatory screen in NF54 pLDH assay, in single point, at 2uM, 72h. The format is functional, Erythrocyte. The following applies: timepoint 72 hour.
As to `CCN1CCC2CCC(C1)N2C(=O)Nc1ccc(OC2CCC2)c(F)c1` (stereo not given), the “% Inhibition” value is reported as -18%. As for `COc1cc(C)c2[nH]c3c(c(=O)c2c1)CN(CC(=O)Nc1ccc(F)c(C)c1)CC3`, the figure is 17%; as for `CCCN1C(=O)c2ccccc2N2C(=O)CC[C@@]12C(=O)Nc1ccc(OC)cc1`, 92%; as for `CC(=O)N1CCn2c(nnc2[C@@H]2CCCN2S(=O)(=O)c2cc(F)ccc2F)C1`, 3%. Regarding `Cc1ccc(N2C(=O)c3ccccc3[C@H]2Nc2nc(C)cs2)nc1`, the “% Inhibition” value is recorded as -16%. `Cc1c(NC(=O)c2ccccc2-c2ccccc2)ccc(N2CCCC2=O)c1NC(=O)c1ccccc1-c1ccccc1`: the “% Inhibition” value was found to be -15%. Take `CCOC(=O)CCn1cc(F)c(=O)[nH]c1=O`: the “% Inhibition” value is 66%. For `CC[n+]1c(/C=C/N(C)c2ccccc2)oc2ccccc21`, the “% Inhibition” value is reported as 76%. With `Cc1ccc(S(=O)(=O)Nc2ccccc2-c2nnc(-c3c(NS(=O)(=O)c4ccc(C)cc4)ccc4ccccc34)o2)cc1`, the “% Inhibition” value is recorded as -13%. Take `Cn1c(=O)c2c(-c3ccc(Cl)cc3)n(-c3cccc4cccc(N)c34)cc2n(C)c1=O`: the “% Inhibition” value is reported as 91%. Regarding `Cn1cc(C(=O)c2nc(-c3ccccc3Cl)no2)cn1`, the “% Inhibition” value is recorded as -5%.

For `Cc1cc(N2CCN(c3ccccn3)CC2)n2cc(-c3ccccc3)nc2n1`, the “% Inhibition” value was 14%. As to `CCc1ccc(NC(=O)Cn2c(=O)ncc3cc(S(=O)(=O)N4CCCC[C@@H]4C)ccc32)cc1`, the “% Inhibition” value is on record as 11%. With `CC(=O)N1c2c(C)cccc2[C@@H](C)CC1(C)C`, the “% Inhibition” value is 16%. Consider `O=C1[C@@H]2C[C@@H](CN2C(=O)c2cncnc2)Oc2ccccc2N1Cc1cccnc1`, for which the “% Inhibition” value is recorded as 6%. Take `Cc1ccc(NC(=O)Cn2c(C)nc3c(-c4ccccn4)nsc3c2=O)c(C)c1`: the “% Inhibition” value is on record as 12%. For `O=C(c1ccccc1)c1ccc(O)c(CN2CCCN(c3ccc(C(F)(F)F)cn3)CC2)c1O`, the “% Inhibition” value amounted to 80%. With `CS(=O)(=O)N1CCC(C(=O)Nc2c(C(N)=O)sc3nc(C(F)F)cc(C4CC4)c23)CC1`, the “% Inhibition” value stood at 5%. With `COc1ccc(N2CCN(Cc3cc(-c4ccc(Cl)cc4)no3)CC2)cc1`, the “% Inhibition” value was found to be -19%. As for `CN1CCC(N2CCC(CN(Cc3ccncc3)Cc3c(F)cccc3Cl)CC2)CC1`, the figure is 99%. Take `O=C(NCc1cccc(Cl)c1)[C@H]1CCCN(c2nc3cccnc3n(Cc3ccccc3)c2=O)C1`: the “% Inhibition” value came to -7%.

In the case of `COc1cc(CNC2CCCCC2)cc(Br)c1OCc1ccccc1Cl`, the “% Inhibition” value is listed as 8%. As for `COc1cc(CN(CC(N)=O)C(C)C)ccc1C`, the “% Inhibition” value is recorded as 9%.

On to `C#CCN(C(=O)NC1CCN(C(C)=O)CC1)C1CCCC1`, for which the “% Inhibition” value was -12%. For `Cc1cccc(C(=O)Nc2ccc(N3CCCCCC3)cc2C(=O)O)c1` the value was -10%; for `CC[C@@H](CO)NCc1cccc(OC)c1OCC(=O)NC(C)(C)C`, -12%. For `O=C(O)c1ccc(N(C(=O)c2ccc3c(c2)OCO3)C(=O)c2ccc3c(c2)OCO3)cc1O` the value was 15%; for `Cc1ccc(Nc2c(-c3cc4ccccc4cc3O)nc3ncccn23)cc1`, 6%. Turning to `COC(=O)[C@@H]1[C@@H](NC(=O)C2CCCC2)CCN1C(C)=O`, the “% Inhibition” value was 1%. For `CN(c1nc2c(cnn2C)c(=O)[nH]1)C1CCCC1c1ccc(C(F)(F)F)cc1` (stereo not given) the value was 10%; for `O=C(Nc1cccnc1)c1ccc(-c2ccc(Cl)c(Cl)c2)o1`, 89%. Consider `O=c1[nH]nc2c(N3CC[C@H](NCc4ccc(F)cc4)C3)nccn12`, for which the “% Inhibition” value is 11%. For `COc1ccc(NC(=O)CN2N=C(C(=O)Nc3ccccc3)CCC2=O)cc1`, the “% Inhibition” value was determined as -2%.

Turning to `CCN1C(=O)Cc2cc(NS(=O)(=O)Cc3ccccc3)ccc21`, the “% Inhibition” value was 12%.

For the molecule `CCc1ccc(CN2CCN(Cc3cccc(Oc4ccccc4)c3)CC2)cc1`, the “% Inhibition” value was determined as 8%. `O=C(Nc1ccsc1C(=O)NCc1cc(F)cc(F)c1)c1cnccn1`: the “% Inhibition” value is listed as 13%. In the case of `COC1CCCC1NC(=O)Nc1ncc(Br)cc1C` (stereo not given), the “% Inhibition” value is on record as 79%. As to `COc1cccc2c1OCC(=O)N([C@@H](C)c1ccccc1)C2`, the “% Inhibition” value is -12%. For `COc1ccccc1C(=O)N(Cc1cccs1)c1ccc(C)c(Cl)c1`, the “% Inhibition” value was 1%.

On to `Oc1cc(CC[C@H]2CCCCN2)cc(-c2cnc3ccccc3n2)c1`, for which the “% Inhibition” value stood at 80%.

With `N#Cc1nccnc1NCCCCN1C(=O)c2ccccc2C1=O`, the “% Inhibition” value was -14%.

For `Cc1ccc(C(=O)C[n+]2cc(-c3ccc(Br)cc3)n(C)c2N)cc1`, the “% Inhibition” value came out at -16%. In the case of `Cc1nn(-c2nc3ccccc3[nH]2)c2c1[C@@H](c1cccnc1)CC(=O)N2`, the “% Inhibition” value stood at 79%. Consider `CCCC[C@H](CC)C(=O)Nc1c(C)cccc1CC`, for which the “% Inhibition” value came to -8%. For `CCOc1ccc(C2C(C(=O)O)CCC(=O)N2C2CCCCC2)cc1` (stereo not given), the “% Inhibition” value is given as 10%. In the case of `Brc1ccc2c(c1)C1CCCCC1N2` (stereo not given), the “% Inhibition” value is 9%. Take `Cc1c(-c2nn(-c3nc(C4CC4)cc(C(F)(F)F)n3)c(-c3cnn(C)c3C)c2Cl)cnn1C`: the “% Inhibition” value is reported as 14%. As for `Nc1nc(Cc2ccccc2)c(Br)c(=O)[nH]1`, the “% Inhibition” value is recorded as 5%. With `COc1ccc(CNC(=O)c2ccc(N3C(=O)[C@@H]4Cc5c([nH]c6ccccc56)C(c5cccc(OC)c5)N4C3=O)cc2)cc1` (stereo not given in full), the “% Inhibition” value was 32%. With `CC(=O)Nc1ccc(-c2cn3c4ccccc4ccc3[n+]2C)cc1`, the “% Inhibition” value is listed as 67%.

Values taken from ChEMBL document CHEMBL4888484, “Replenishing the malaria drug discovery pipeline: Screening and hit evaluation of the MMV Hit Generation Library 1 (HGL1) against asexual blood stage Plasmodium falciparum ,using a nano luciferase reporter read-out” (2022).
